In PubChem BioAssay (NCATS):
Inconclusive results are not listed. Where a call stands in place of a potency, no number is given. The source made the active and inactive calls. The call rests on the fitted dose curve; in most records, active means well fitted cell-killing curve with a large enough effect; inconclusive means small, poorly fitted or top-dose-only effect; inactive means flat fitted curve, though single readings scatter.

assay: Cell Viability - LYMP2-018 (AID 985); settings: LYMP2-018 lymphoblastoid cells, viability (qHTS); series mostly up to 92.2 µM;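 further: compound exposure lasted 24 hr at 37 °C; nearly all actives have a fitted effect of over 50% in size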
Method in brief: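 Human lymphoblastoid LYMP2-018 cells, 2500/well, settled 5 hr at 37 C then exposed to compound 24 hr at 37 C; intracellular ATP measured by CellTiter-Glo luminescence. AC50 from Hill-equation concentration-response fits.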

Row | SMILES | Potency
1 | Brc1ccccc1 | inactive
2 | CCOP(=S)(OCC)SCSC(C)(C)C | inactive
3 | C=C(C)C#N | inactive
4 | CCSC(=O)Cl | inactive
5 | Cc1cccc([N+](=O)[O-])c1 | inactive
6 | Nc1c(Cl)c(Cl)nc(C(=O)O)c1Cl | inactive
7 | CC(C)(C)OOC(C)(C)C | inactive
8 | C=C(C)C(=O)OCC1CO1 (stereo not drawn) | inactive
9 | Cc1ccc([N+](=O)[O-])cc1C | inactive
10 | O=[N+]([O-])c1ccc(Cl)c(Cl)c1 | inactive
11 | C=CC(=C)C | inactive
12 | Cc1ccc2ccccc2c1 | inactive
13 | Nc1ccccc1Cl | inactive
14 | Clc1ccc2ccccc2c1 | inactive
15 | [O-][Br+2]([O-])O | inactive
16 | Clc1nc(Cl)nc(Nc2ccccc2Cl)n1 | inactive
17 | OCC1CO1 (stereo not drawn) | inactive
18 | C=CCOC(=O)c1ccccc1N | inactive
19 | C=CC(N)=O | inactive
20 | CC(C)(c1ccccc1)c1ccc(O)cc1 | inactive

Row | SMILES | Potency
21 | CCN(CC)c1ccccc1 | inactive
22 | S=C=Nc1cccc2ccccc12 | inactive
23 | N#CCCCl | inactive
24 | O=NN(CCO)CCO | inactive
25 | Cc1ccccc1N | inactive
26 | C=CCOC(C)=O | inactive
27 | CCCC(=O)Cl | inactive
28 | NC(=S)Nc1ccccc1 | inactive
29 | O=C(Cl)/C=C/C(=O)Cl | inactive
30 | C=C(Cl)Cl | inactive
31 | ClCBr | inactive
32 | COc1ccc(C=O)cc1OC | inactive
33 | C=CC(=O)OCC | inactive
34 | c1nc[nH]n1 | inactive
35 | c1ccc2c(c1)CCCC2 | inactive
36 | CCCSC(=O)Cl | inactive
37 | Clc1cccc(C(Cl)(Cl)Cl)n1 | inactive
38 | O=NN(c1ccccc1)c1ccccc1 | inactive
39 | C1CCC2CCCCC2C1 (stereo not drawn) | inactive
40 | CC(O)CCl (stereo not drawn) | inactive

assay: Cell Viability - LYMP2-020 (AID 986); settings: series mostly up to 92.2 µM; further: nearly all actives have a fitted effect of over 55% in size
Method in brief: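 Human lymphoblastoid LYMP2-020 cells (2500/well) preincubated 5 h at 37 C, then treated 24 h at 37 C. Viability measured as intracellular ATP by CellTiter-Glo luminescence after 30 min at room temperature; AC50 from Hill fits.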

Row | SMILES | Potency
41 | Brc1ccccc1 | inactive
42 | CCOP(=S)(OCC)SCSC(C)(C)C | inactive
43 | C=C(C)C#N | inactive
44 | CCSC(=O)Cl | inactive
45 | Cc1cccc([N+](=O)[O-])c1 | inactive
46 | Nc1c(Cl)c(Cl)nc(C(=O)O)c1Cl | inactive
47 | CC(C)(C)OOC(C)(C)C | inactive
48 | C=C(C)C(=O)OCC1CO1 (stereo not drawn) | inactive
49 | Cc1ccc([N+](=O)[O-])cc1C | inactive
50 | O=[N+]([O-])c1ccc(Cl)c(Cl)c1 | inactive
51 | C=CC(=C)C | inactive
52 | Cc1ccc2ccccc2c1 | inactive
53 | Nc1ccccc1Cl | inactive
54 | Clc1ccc2ccccc2c1 | inactive
55 | [O-][Br+2]([O-])O | inactive
56 | Clc1nc(Cl)nc(Nc2ccccc2Cl)n1 | inactive
57 | OCC1CO1 (stereo not drawn) | inactive
58 | C=CCOC(=O)c1ccccc1N | inactive
59 | C=CC(N)=O | inactive
60 | CC(C)(c1ccccc1)c1ccc(O)cc1 | inactive

Row | SMILES | Potency
61 | CCN(CC)c1ccccc1 | inactive
62 | S=C=Nc1cccc2ccccc12 | inactive
63 | N#CCCCl | inactive
64 | O=NN(CCO)CCO | inactive
65 | Cc1ccccc1N | inactive
66 | C=CCOC(C)=O | inactive
67 | CCCC(=O)Cl | inactive
68 | NC(=S)Nc1ccccc1 | inactive
69 | O=C(Cl)/C=C/C(=O)Cl | inactive
70 | C=C(Cl)Cl | inactive
71 | COc1ccc(C=O)cc1OC | inactive
72 | C=CC(=O)OCC | inactive
73 | c1nc[nH]n1 | inactive
74 | c1ccc2c(c1)CCCC2 | inactive
75 | CCCSC(=O)Cl | inactive
76 | Clc1cccc(C(Cl)(Cl)Cl)n1 | inactive
77 | O=NN(c1ccccc1)c1ccccc1 | inactive
78 | C1CCC2CCCCC2C1 (stereo not drawn) | inactive
79 | CC(O)CCl (stereo not drawn) | inactive

assay: Cell Viability - LYMP2-022 (AID 987); settings: LYMP2-022 lymphoblastoid cell viability; series mostly up to 92.2 µM; further: nearly all actives have a fitted effect of over 55% in size
Method in brief: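 LYMP2-022 lymphoblastoid cells (2500/well, complete medium) were treated with compounds for 24 hours at 37 C; intracellular ATP was then read by CellTiter-Glo luminescence after 30 min at room temperature. AC50 values were derived from Hill-equation fits.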

Row | SMILES | Potency
80 | Brc1ccccc1 | inactive
81 | CCOP(=S)(OCC)SCSC(C)(C)C | inactive
82 | CCSC(=O)Cl | inactive
83 | Cc1cccc([N+](=O)[O-])c1 | inactive
84 | Nc1c(Cl)c(Cl)nc(C(=O)O)c1Cl | inactive
85 | CC(C)(C)OOC(C)(C)C | inactive
86 | C=C(C)C(=O)OCC1CO1 (stereo not drawn) | inactive
87 | Cc1ccc([N+](=O)[O-])cc1C | inactive
88 | O=[N+]([O-])c1ccc(Cl)c(Cl)c1 | inactive
89 | C=CC(=C)C | inactive
90 | Cc1ccc2ccccc2c1 | inactive
91 | Nc1ccccc1Cl | inactive
92 | Clc1ccc2ccccc2c1 | inactive
93 | [O-][Br+2]([O-])O | inactive
94 | Clc1nc(Cl)nc(Nc2ccccc2Cl)n1 | inactive
95 | OCC1CO1 (stereo not drawn) | inactive
96 | C=CCOC(=O)c1ccccc1N | inactive
97 | C=CC(N)=O | inactive
98 | CC(C)(c1ccccc1)c1ccc(O)cc1 | inactive
99 | CCN(CC)c1ccccc1 | inactive

Row | SMILES | Potency
100 | S=C=Nc1cccc2ccccc12 | inactive
101 | N#CCCCl | inactive
102 | O=NN(CCO)CCO | inactive
103 | Cc1ccccc1N | inactive
104 | C=CCOC(C)=O | inactive
105 | CCCC(=O)Cl | inactive
106 | NC(=S)Nc1ccccc1 | inactive
107 | O=C(Cl)/C=C/C(=O)Cl | inactive
108 | C=C(Cl)Cl | inactive
109 | ClCBr | inactive
110 | COc1ccc(C=O)cc1OC | inactive
111 | C=CC(=O)OCC | inactive
112 | c1nc[nH]n1 | inactive
113 | c1ccc2c(c1)CCCC2 | inactive
114 | CCCSC(=O)Cl | inactive
115 | Clc1cccc(C(Cl)(Cl)Cl)n1 | inactive
116 | O=NN(c1ccccc1)c1ccccc1 | inactive
117 | C1CCC2CCCCC2C1 (stereo not drawn) | inactive
118 | CC(O)CCl (stereo not drawn) | inactive
